PubChem BioAssay (Tox21)
Inconclusive results are not listed. Where a call stands in place of a potency, no number is given. Activity calls are given as the source filed them. Unless noted, the call rests on the fitted dose curve; in most records, active means well fitted curve in the direction sought with a large enough effect in the repeat runs; inconclusive means weak or mixed curves; inactive means no such curve, though single readings can be large; an effect the other way counts as inactive or inconclusive.

Columns and labels:
[1] = qHTS assay to identify aromatase inhibitors - cell viability counter screen (AID 743084); settings: MCF-7 aro ERE viability, CellTiter-Fluor, 24 h; series mostly up to 70.3 µM;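 further: cells stimulated with testosterone during compound exposure; nearly all actives have a fitted effect of over 55% in size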; further: potency means the concentration at half of the fitted maximal effect
[2] = target: Aryl hydrocarbon receptor (Homo sapiens) (UniProt P35869); assay: qHTS assay to identify small molecule that activate the aryl hydrocarbon receptor (AhR) signaling pathway (AID 743085); settings: HepG2 AhR-luc (HG2L7.5c1), luciferase, 24 h; series mostly up to 70.3 µM;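 further: HG2L7.5c1 human HepG2 liver cells with stably integrated DRE-driven firefly reporter; nearly all actives have a fitted effect of over 15% in size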
Procedure, shortened: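 24 h compound exposure, 37C, HepG2-derived HG2L7.5c1 cells with DRE-responsive luciferase. Readouts: fluorescence viability, then luminescence at room temperature after 30 min.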

[3] = qHTS assay to identify small molecule that activate the aryl hydrocarbon receptor (AhR) signaling pathway - cell viability counter screen (AID 743086); settings: HepG2-AhR-luc viability, CellTiter-Fluor, 24 h; series mostly up to 70.3 µM;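 further: HepG2 liver cells carrying the AhR DRE luciferase reporter; nearly all actives have a fitted effect of over 45% in size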
Procedure, shortened: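 Cytotoxicity counter screen: CellTiter-Fluor signal (30 min, 37 C) in 4000 HepG2 cells/well carrying the DRE-luciferase reporter, following 24 h compound exposure at 37 C.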

[4] = target: Peroxisome proliferator-activated receptor gamma (Homo sapiens) (UniProt P37231); assay: qHTS assay to identify small molecule agonists of the peroxisome proliferator-activated receptor gamma (PPARg) signaling pathway (AID 743094; active means well fitted activation curve with a large enough effect in the signal ratio in the repeat runs, not every such curve was filed as active; the % refers to the signal ratio); settings: HEK293H PPARg-UAS-bla, beta-lactamase FRET ratio, 17 h; series mostly up to 57 µM
Procedure, shortened: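 Stably transfected HEK293H cells (GeneBLAzer PPARg UAS-bla) were incubated with test substances for 17 h at 37C after a 5 h pre-incubation; beta-lactamase activity was then detected by FRET substrate fluorescence.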

[5] = target: Nuclear receptor subfamily 1 group I member 2 (Homo sapiens) (UniProt O75469); assay: Human pregnane X receptor (PXR) activation by small molecules, qHTS assay (AID 1346985); settings: DPX-2 HepG2 CYP3A4-luciferase, 24 h; series mostly up to 38.3 µM; further: potency means the concentration at half of the fitted maximal effect; nearly all actives have a fitted effect of over 40% in size
Procedure, shortened: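 DPX-2 cells (HepG2 co-transfected with a PXR response element and a CYP3A4-promoter luciferase construct) were seeded at 2,000 per well, rested 5 hr at 37C, then exposed to DMSO-dissolved compounds for 24 hr. Activation was read as luciferase luminescence.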

Chain of Peroxisome proliferator-activated receptor gamma (Homo sapiens) (P37231 whole entry, looked up): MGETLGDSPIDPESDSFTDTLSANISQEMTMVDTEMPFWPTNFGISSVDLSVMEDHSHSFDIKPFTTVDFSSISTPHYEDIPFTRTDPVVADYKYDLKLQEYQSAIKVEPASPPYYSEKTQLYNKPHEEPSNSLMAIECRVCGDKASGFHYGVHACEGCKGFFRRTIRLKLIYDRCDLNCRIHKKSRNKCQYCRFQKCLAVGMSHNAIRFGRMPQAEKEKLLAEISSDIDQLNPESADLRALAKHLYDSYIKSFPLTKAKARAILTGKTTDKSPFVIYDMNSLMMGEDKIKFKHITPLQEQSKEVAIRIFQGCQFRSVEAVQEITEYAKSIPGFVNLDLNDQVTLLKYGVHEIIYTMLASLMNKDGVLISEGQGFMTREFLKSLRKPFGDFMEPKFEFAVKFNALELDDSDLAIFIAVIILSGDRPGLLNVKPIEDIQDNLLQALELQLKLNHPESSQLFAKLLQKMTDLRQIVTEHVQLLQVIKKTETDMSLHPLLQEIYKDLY
Chain of Aryl hydrocarbon receptor (Homo sapiens) (P35869 whole entry, looked up): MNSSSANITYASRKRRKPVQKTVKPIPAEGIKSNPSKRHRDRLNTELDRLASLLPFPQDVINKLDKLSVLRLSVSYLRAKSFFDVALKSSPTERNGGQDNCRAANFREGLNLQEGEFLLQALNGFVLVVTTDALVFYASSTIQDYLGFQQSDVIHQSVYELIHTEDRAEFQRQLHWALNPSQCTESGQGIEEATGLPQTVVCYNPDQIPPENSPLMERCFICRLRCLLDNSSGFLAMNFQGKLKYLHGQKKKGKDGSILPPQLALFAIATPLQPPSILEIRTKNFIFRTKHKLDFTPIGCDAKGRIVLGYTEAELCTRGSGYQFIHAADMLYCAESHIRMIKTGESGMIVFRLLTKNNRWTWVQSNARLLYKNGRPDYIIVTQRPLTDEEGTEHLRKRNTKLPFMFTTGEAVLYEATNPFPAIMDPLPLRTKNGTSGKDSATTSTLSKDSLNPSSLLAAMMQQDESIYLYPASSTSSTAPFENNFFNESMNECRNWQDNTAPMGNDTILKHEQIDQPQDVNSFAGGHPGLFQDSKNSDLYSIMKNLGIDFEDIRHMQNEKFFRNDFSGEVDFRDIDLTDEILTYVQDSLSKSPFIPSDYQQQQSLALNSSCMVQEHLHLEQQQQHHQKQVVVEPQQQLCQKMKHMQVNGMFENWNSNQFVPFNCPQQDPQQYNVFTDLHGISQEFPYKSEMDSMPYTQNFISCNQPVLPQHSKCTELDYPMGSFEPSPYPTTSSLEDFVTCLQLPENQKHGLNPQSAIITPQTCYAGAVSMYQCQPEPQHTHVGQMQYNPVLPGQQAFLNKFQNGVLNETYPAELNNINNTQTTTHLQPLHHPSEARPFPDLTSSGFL

CCCCCCCCCCCCCCCCCC(=O)[O][Al]
Potency [1]: inactive
Potency [2]: inactive
Potency [3]: inactive

CCCCCCCN(CC)CCCC(O)c1ccc(NS(C)(=O)=O)cc1 (stereo not given)
Potency [1]: inactive
Potency [2]: inactive
Potency [3]: inactive

CCC(=O)OCC(=O)[C@@]1(OC(=O)CC)[C@H](C)C[C@H]2[C@@H]3CCC4=CC(=O)C=C[C@]4(C)[C@@]3(F)[C@@H](O)C[C@@]21C
Potency [1]: inactive
Potency [2]: inactive
Potency [3]: inactive
Potency [4]: inactive

CCC(C)(C)OC(=O)N[C@@H](Cc1c[nH]c2ccccc12)C(=O)N[C@@H](CCSC)C(=O)N[C@@H](CC(=O)O)C(=O)N[C@@H](Cc1ccccc1)C(N)=O
Potency [1]: inactive
Potency [2]: inactive
Potency [3]: inactive
Potency [4]: inactive

CC(=O)[C@@]1(O)CC[C@H]2[C@@H]3C=C(Cl)C4=CC(=O)CC[C@]4(C)[C@H]3CC[C@@]21C
Potency [1]: inactive
Potency [2]: inactive
Potency [3]: inactive

CCC(=O)OCC(=O)[C@@]1(OC(=O)CC)[C@@H](C)C[C@H]2[C@@H]3CCC4=CC(=O)C=C[C@]4(C)[C@@]3(F)[C@@H](O)C[C@@]21C
Potency [1]: inactive
Potency [2]: inactive
Potency [3]: inactive
Potency [4]: inactive

CC(C)(C)C1(O)CCN2CC3c4ccccc4CCc4cccc(c43)C2C1 (stereo not given)
Potency [2]: inactive
Potency [4]: inactive
Potency [5]: 14.1 µM (active)

CN1[C@@H]2CCC[C@H]1CC(NC(=O)c1nn(C)c3ccccc13)C2 (stereo not given in full)
Potency [2]: inactive
Potency [3]: inactive
Potency [4]: inactive

O=C(O[C@H]1CN2CCC1CC2)N1CCc2ccccc2[C@@H]1c1ccccc1
Potency [1]: inactive
Potency [2]: inactive
Potency [3]: inactive

COc1ccc(CNCC(O)COc2ccc3[nH]c(=O)ccc3c2)cc1OC (stereo not given)
Potency [1]: inactive
Potency [2]: inactive
Potency [3]: inactive
Potency [4]: inactive

CCOC(=O)CCC(=O)O[C@H]1[C@H](O[C@@H]2[C@@H](C)[C@H](O[C@H]3C[C@@](C)(OC)[C@@H](O)[C@H](C)O3)[C@@H](C)C(=O)O[C@H](CC)[C@@](C)(O)[C@H](O)[C@@H](C)C(=O)[C@H](C)C[C@@]2(C)O)O[C@H](C)C[C@@H]1N(C)C
Potency [1]: inactive
Potency [3]: inactive
Potency [4]: inactive

CN1CCN(CCC=C2c3ccccc3Sc3ccc(S(=O)(=O)N(C)C)cc32)CC1
Potency [1]: 29.8 µM (active)
Potency [2]: inactive

CCOC(=O)CN[C@@H](C(=O)N1CC[C@H]1C(=O)NCc1ccc(/C(N)=N/O)cc1)C1CCCCC1
Potency [2]: inactive
Potency [4]: inactive

CC(=O)OC[C@H]1O[C@@H](O[C@H]2[C@H](O)[C@@H](OC(=O)c3ccccc3C(=O)O)[C@H](O)O[C@@H]2COC(C)=O)[C@H](O)[C@@H](OC(=O)c2ccccc2C(=O)O)[C@@H]1O
Potency [1]: inactive
Potency [2]: inactive
Potency [3]: inactive
Potency [4]: inactive

Cc1onc(-c2ccccc2)c1C(=O)N[C@@H]1C(=O)N2[C@@H]1SC(C)(C)[C@@H]2C(=O)O
Potency [1]: inactive
Potency [2]: inactive
Potency [3]: inactive
Potency [4]: inactive

Cc1ccc(C2(O)CCN(CCCC(=O)c3ccc(F)cc3)CC2)cc1
Potency [1]: inactive

CCOc1ccc(N=C(C)Nc2ccc(OCC)cc2)cc1
Potency [1]: inactive
Potency [2]: inactive
Potency [3]: inactive

CCC(=O)Oc1ccc2c(c1)CC[C@@H]1[C@@H]2CC[C@]2(C)[C@@H](OC(=O)CC)CC[C@@H]12
Potency [1]: inactive
Potency [2]: inactive
Potency [4]: inactive

C/C=C(/CC[C@@H](C)[C@H]1CC[C@H]2C3=CC[C@H]4[C@H](C)[C@@H](O)CC[C@]4(C)[C@H]3CC[C@]12C)C(C)C
Potency [1]: inactive
Potency [2]: inactive
Potency [3]: inactive
Potency [4]: inactive

CC#CCC(C)[C@H](O)/C=C/[C@@H]1[C@H]2C/C(=C/CCCC(=O)O)C[C@H]2C[C@H]1O (stereo not given in full)
Potency [1]: inactive
Potency [2]: inactive
Potency [3]: inactive
Potency [4]: inactive

COc1ccc(CCNCC(O)COc2cccc(C)c2)cc1OC (stereo not given)
Potency [1]: inactive
Potency [3]: inactive
Potency [4]: inactive

CC#CCC(C)[C@H](O)/C=C/[C@@H]1[C@H]2c3cccc(CCCC(=O)O)c3O[C@H]2C[C@H]1O (stereo not given in full)
Potency [1]: inactive
Potency [2]: inactive
Potency [3]: inactive

CO/N=C(\C(=O)N[C@@H]1C(=O)N2C(C(=O)OCOC(=O)C(C)(C)C)=C(/C=C\c3scnc3C)CS[C@H]12)c1csc(N)n1
Potency [1]: inactive
Potency [2]: inactive
Potency [3]: inactive
Potency [4]: inactive

CN(C)CCOc1ccccc1Cc1ccccc1 (tested in a mixture with another compound)
Potency [2]: inactive
Potency [3]: inactive

COc1cc(Br)c(C[N+]2(CCOCCC3CCC4CC3C4(C)C)CCOCC2)cc1OC (stereo not given)
Potency [1]: inactive
Potency [2]: inactive
Potency [3]: inactive
Potency [4]: inactive
